Assay outcomes as filed in PubChem BioAssay.
hNpr1 antagonist: blocks ANP-stimulated signaling of human Npr1 receptor; P16066; HEK293 hNpr1 GloSensor cGMP, ANP-stimulated luminescence; Potency, µM (top dose mostly 46.3 µM), for inactives: top-dose activity change, negative = inhibition, actives largely listed as inhibitors; actives 1.6% (n = 76,000); AID 1347048; calls by dose curve; also: % is scaled to controls: 0 for no effect and ±100 for the full control effect; nearly all actives have a fitted effect of over 60% in size
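HEK293 cells stably expressing human Npr1 and cGMP GloSensor pGS-40F, loaded 2 h with 2% GloSensor reagent, given compound 30 min at room temperature. Luminescence read before and 20 min after 0.1 nM hNppA.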
FLuc inh-1: inhibitors of firefly (Photinus pyralis) luciferase; P08659; purified P. pyralis luciferase, luminescence, biochemical; Potency, µM (titrated, usually from 115 µM), actives largely listed as inhibitors; actives 2.5% (n = 76,000); also: % is scaled to controls: 0 for no effect and ±100 for the full control effect; nearly all actives have a fitted effect of over 65% in size
Target sequence (P08659 whole entry, looked up): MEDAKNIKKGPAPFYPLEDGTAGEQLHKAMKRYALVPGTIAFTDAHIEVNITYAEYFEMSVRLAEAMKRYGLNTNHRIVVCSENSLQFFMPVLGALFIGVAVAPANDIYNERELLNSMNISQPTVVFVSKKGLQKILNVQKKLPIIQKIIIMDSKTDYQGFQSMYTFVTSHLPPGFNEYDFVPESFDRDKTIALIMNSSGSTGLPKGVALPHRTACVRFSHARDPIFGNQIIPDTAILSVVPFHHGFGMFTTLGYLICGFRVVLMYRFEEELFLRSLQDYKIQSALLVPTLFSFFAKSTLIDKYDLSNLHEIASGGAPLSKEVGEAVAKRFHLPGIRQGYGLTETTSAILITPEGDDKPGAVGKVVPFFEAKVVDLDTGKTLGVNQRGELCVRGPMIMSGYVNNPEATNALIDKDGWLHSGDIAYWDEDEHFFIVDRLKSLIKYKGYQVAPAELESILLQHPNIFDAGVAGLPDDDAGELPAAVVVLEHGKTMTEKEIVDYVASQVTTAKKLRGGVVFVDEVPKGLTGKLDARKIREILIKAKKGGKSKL
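Inhibitors were tested against purified firefly luciferase in a biochemical, low-substrate format (both substrates at 10uM) and luminescence measured with a CCD imager.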
HEK293 tox: kills HEK 293 cells. AID 1345083. Potency, µM (series often up to 115 µM), for the others: at the highest dose activity change, negative = cytotoxicity, actives largely listed as inhibitors. actives 6.6% (n = 94,000). HEK 293 viability, ATP luminescence (CellTiter-Glo), 48-72 h; also: % is scaled to controls: 0 for no effect and ±100 for the full control effect; nearly all actives have a fitted effect of over 60% in size
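Luminescence from cellular ATP, measured with CellTiter-Glo, indicates HEK 293 viability. Cells plated at 250 cells/well are treated with compound for 48 or 72 hr at 37 degree Celsius before reagent addition.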
3T3 cytotox: kills NIH 3T3 cells. NIH 3T3 viability, CellTiter-Glo ATP luminescence, 48-72 h. Potency, µM (titrated, usually from 96.7 µM), inactives show at the top dose activity change, negative = cytotoxicity, hits mostly inhibitors. actives 4.3% (n = 94,000). AID 1345082; also: % is scaled to controls: 0 for no effect and ±100 for the full control effect; nearly all actives have a fitted effect of over 55% in size
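NIH 3T3 cells at 400 cells/well received 23 nL of compound by pintool and were incubated 48 or 72 h at 37 °C. Viability was read as ATP-coupled CellTiter-Glo luminescence.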
FLuc SDR -ATP: firefly luciferase binding stabilization, ATP absent; shares compounds with FLuc inh-1; Purified FLuc-C-HiBiT, Nano-Glo HiBiT luminescence, no ATP; Potency, µM (highest dose often 32.7 µM), for the others: top-dose activation (signal gain), hits mostly activators; actives 7.8% (n = 1,300); AID 1963318; also: nearly all actives have a fitted effect of over 55% in size
FLuc SDR ATP: firefly luciferase binding stabilization, ATP added. shares compounds with FLuc inh-1. purified FLuc-C-HiBiT + ATP, HiBiT complementation luminescence. Potency, µM (doses to about 32.7 µM), without a hit: at the highest dose activation (gain of signal), most hits filed as activators. actives 8.7% (n = 1,300). AID 1963319;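 also: signal reports ligand binding via conformational change of the enzyme rather than luciferase catalysis; % of control where 0% means no effect; nearly all actives have a fitted effect of over 55% in size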
FLuc inh-2: firefly luciferase enzyme inhibition. shares compounds with FLuc inh-1. purified FLuc-C-HiBiT enzyme, luciferin luminescence. Potency, µM (titrated, usually from 32.7 µM), without a hit: at the highest dose activity change, negative = inhibition, hits mostly inhibitors. actives 42% (n = 1,300). AID 1963320; also: % is scaled to controls: 0 for no effect and ±100 for the full control effect; nearly all actives have a fitted effect of over 70% in size
Active calls of the source: *; i = inactive; ? = inconclusive; · = no result given; [ ] = dose if it differs, or a comment. An excerpt weighted towards active compounds, which were near 11% of everything screened. Unless noted, calls follow the shape of the dose curve; as a rule, active = well fitted curve in the direction sought with a large enough effect; inconclusive = small, poorly fitted or top-dose-only effect, or another doubt; inactive = no such curve, though single readings can be large; an effect the other way counts as inactive or inconclusive. Potency is read from the fitted curve at half-maximal effect.

SMILES	hNpr1 antagonist	FLuc inh-1	HEK293 tox	3T3 cytotox	FLuc SDR -ATP	FLuc SDR ATP	FLuc inh-2
O=C(Nc1cccc(F)c1)c1cnc2c(c1)N(C(=O)CCc1ccccc1)CCC2	-17%[70.6 µM]	i	?	-20%[138 µM]	·	·	·
CN1C(=O)N(Cc2cccnc2)C(=O)C12CCN(Cc1cc3ccccc3o1)CC2	?	i	?	-16%	·	·	·
Cc1c(NC(=O)Cc2ccccc2)cccc1-c1nc2ccccc2s1	·	·	·	·	?	17%	?
O=C1NCCCCCCN(C(=O)C2CC2)[C@H]2CCCC[C@@H]12	1%	i	?	-30%	·	·	·
COc1cc(-c2nc3ccccc3s2)ccc1O	·	·	·	·	24%	17%	11µM*
COc1cccc(-c2cccc(C(=O)N3CCCC3C(=O)N3CCOCC3)c2)c1 (stereo unspecified)	·	·	-20%	-9%	·	·	·
CC1CCCN(c2ncnc3c2cnn3-c2cccc(Cl)c2)C1 (stereo unspecified)	·	·	·	·	11µM*	?	0.79µM*
O=C(CSc1nnc2[nH]c(=O)cc(-c3ccccc3)n12)Nc1ccc(OC(F)(F)F)cc1	·	·	·	·	20%	15%	7µM*
Cc1ccc2nc([C@H]3CCN(Cc4cccs4)C3)[nH]c2c1	-28%[70.6 µM]	7.1µM*	56µM*	?	16%[49.3 µM]	17%[49.3 µM]	?
COc1cccc(-c2noc(COC(=O)C3=CN(Cc4ccccc4)S(=O)(=O)N=C3C)n2)c1	-24%	?	?	-21%	·	·	·
O=c1oc2c(CN3CCCC3)c(O)ccc2cc1-c1ccccc1	·	·	·	·	13%	12%	-4%
COc1ccc(C(=O)Nc2ccccc2-c2nc3ccccc3s2)cc1OC	·	·	·	·	13%	9%	0%
Cc1ccc(-n2ncc3c(N(C)Cc4ccccc4)ncnc32)cc1	·	·	·	·	?	?	1.6µM*
COc1ccc(C(=O)NCCn2cccc2-c2nc(-c3ccccc3)no2)cc1	?	2.5µM*	-24%	-3%	?	?	2.8µM*
COc1ccc(CN2CCOc3ccc(C(=O)NCc4ccccc4F)cc3C2)cc1OC	-20%	i	?	-16%	·	·	·
Cc1ccc(NC(=O)Cn2ccn3nc4c(c3c2=O)CCCCC4)c(C)c1	-2%	?	-15%	-26%	·	·	·
O=C(O)c1cccc(-c2noc(-c3cccc(F)c3)n2)c1	·	·	·	·	?	0.007µM*	0.007µM*
CN(Cc1ccc(-c2ccccc2)cc1)C(=O)Nc1ccccc1	?	i	?	-20%[138 µM]	·	·	·
CCOc1ccc(C(=O)Nc2onc3c2CCCC3)cc1	·	·	·	·	?	7µM*	2µM*
O=C(NC1CCCCC1)c1nc2cccnc2n(CCc2ccccc2)c1=O	·	·	?	-25%	·	·	·
Cc1nc(N2CCC(NC(=O)CC3CCCCC3)CC2)cc(C(F)(F)F)n1	0%	i	-20%	-36%	·	·	·
COc1ccc(C2Cn3cnc(C(=O)N4CCC(C(=O)Nc5ccccc5)CC4)c3CO2)cc1 (stereo unspecified)	-16%	?	2%	0%	·	·	·
Cc1ccc(CN2CCCC3(COc4ccccc4C(=O)N3)C2)cc1 (stereo unspecified)	-2%[70.6 µM]	i	?	?	·	·	·
CN(Cc1cccc(O)c1)C(=O)c1cc(COc2ccccc2F)[nH]n1	-11%	i	?	-21%	·	·	·
COc1ccccc1C(=O)NC1CCCN(c2cc(-c3ccc(F)cc3)[nH]n2)C1 (stereo unspecified)	-18%	?	?	?	·	·	·
SMILES	hNpr1 antagonist	FLuc inh-1	HEK293 tox	3T3 cytotox	FLuc SDR -ATP	FLuc SDR ATP	FLuc inh-2
COc1cccc(CC2(CO)CCCN(c3nnnn3-c3ccccc3)C2)c1 (stereo unspecified)	-7%	i	?	?	·	·	·
COCCn1nnnc1C1CC2(CCOCC2)C(=O)N1Cc1ccc(C(F)(F)F)cc1 (stereo unspecified)	·	·	-22%	-16%	·	·	·
O=C(Nc1onc2c1CCCC2)c1ccccc1	·	·	·	·	18%	?	?
O=C1OCCN1CCNc1ccc(-c2nc(-c3ccccc3F)no2)cn1	?	5.6µM*	45µM*	?	19%	19%	?
CC(C)c1ccc(NC(=O)c2ccc(CN3C(=O)NC4(CCOCC4)C3=O)cc2)cc1	10µM*	2µM*	?	40µM*	?	?	3.5µM*
Cc1ccc(C(=O)NCCn2cccc2-c2nc(-c3ccccc3)no2)cc1F	1%	i	-7%	-4%	·	·	·
CCOC(=O)N1CCC(=O)N(CC2CC2)Cc2cc(OC)ccc21	·	·	?	-31%	·	·	·
COc1cccc(F)c1-c1ccc(COc2ccc3c(cnn3CCC(=O)O)c2)cc1	-8%[70.6 µM]	25µM*	?	?	16%[49.3 µM]	10%[49.3 µM]	?
O=C(NC1CCCN(c2cc(-c3ccc(Cl)cc3)[nH]n2)C1)c1ccc2ncccc2c1 (stereo unspecified)	?	1.8µM*	?	?	10%	8%	5µM*
COCCNc1cc(-c2ccc3ccccc3n2)c2cc[nH]c2n1	-19%	10µM*	?	?	13%	17%	?
CCC(=O)NCCC1CCN(C(=O)Nc2ccc(C)cc2)CC1	-1%	13µM*	12%	i	?	?	?
Cc1cccc(NC(=O)c2ccc(-c3ccccc3)s2)c1	·	·	·	·	25%	17%	2.8µM*
CCc1ccc2oc(-c3ccc(NC(=O)c4ccc(OC)c(Br)c4)cc3)nc2c1	·	·	·	·	12%	8%	-12%
O=C(O)CCn1ncc2cc(OCC3CCN(C(=O)Cc4ccccc4)CC3)ccc21	-1%[70.6 µM]	i	-12%[172 µM]	?	·	·	·
O=C(Nc1ccc(F)c(F)c1)C1CCN(C(=O)c2ncn3c2COC(c2ccc(F)cc2)C3)CC1 (stereo unspecified)	-14%	14µM*	?	-9%	12%	?	?
Cc1ccc(C(=O)Nc2cccc3cccnc23)cc1Cl	·	·	·	·	9%	8%	-14%
CC(=O)N1CC(N2C(=O)c3c(c(C)nn3-c3ccccc3)C2C(C)C)C1 (stereo unspecified)	·	·	-7%	-25%	·	·	·
O=C(c1nc(-c2ccc(F)cc2)c2cnccn12)N1CCCC1	-4%[70.6 µM]	i	?	-12%[138 µM]	·	·	·
